For 45 compounds, Potency results are on record in PubChem BioAssay AID1671188 (National Center for Advancing Translational Sciences (NCATS), 2021).

Structures are written as SMILES. Among all 100,000 compounds or so, about 250 (0.25%) were called active. Entries that show only a call come without a potency. Roughly 7% stayed inconclusive and do not appear here. Calls come from the whole dose curve; as a rule, active = well fitted inhibition curve with a large enough effect; inconclusive = small, poorly fitted or top-dose-only effect; inactive = flat fitted curve, though single readings scatter. This excerpt belongs to a sample that is enriched for actives.
Potency is the fitted concentration of half-maximal effect.

The target of the experiment is Alanine aminotransferase 2 (Homo sapiens) (UniProt Q8TD30). Kind of experiment: Primary qHTS assay for inhibitors of Glutamate pyruvate transaminase 2 (GPT2). Note: nearly all actives have a fitted effect of over 60% in size. The following applies: Recombinant GPT2, coupled pyruvate oxidase/HRP Amplex Red fluorescence; series mostly up to 57.7 µM. The method, then: Assay Provider: Zhenghe John Wang Ph.D.
Chain of Alanine aminotransferase 2 (Homo sapiens) (Q8TD30 whole entry, looked up): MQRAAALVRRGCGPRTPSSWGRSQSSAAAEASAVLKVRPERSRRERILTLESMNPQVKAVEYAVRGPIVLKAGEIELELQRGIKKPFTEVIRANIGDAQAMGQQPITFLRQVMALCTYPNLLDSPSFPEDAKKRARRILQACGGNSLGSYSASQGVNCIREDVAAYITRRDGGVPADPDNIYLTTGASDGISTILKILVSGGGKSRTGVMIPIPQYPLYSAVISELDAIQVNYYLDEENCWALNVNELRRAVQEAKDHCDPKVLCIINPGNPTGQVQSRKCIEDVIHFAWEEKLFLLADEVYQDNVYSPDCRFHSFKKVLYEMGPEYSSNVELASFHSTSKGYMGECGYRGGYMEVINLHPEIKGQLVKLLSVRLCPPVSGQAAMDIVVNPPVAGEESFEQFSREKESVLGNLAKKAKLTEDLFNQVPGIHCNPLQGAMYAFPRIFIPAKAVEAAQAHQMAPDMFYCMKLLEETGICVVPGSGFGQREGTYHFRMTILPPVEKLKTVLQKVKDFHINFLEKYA
Case Western Reserve University, Cleveland OH
Glutamate pyruvate transaminase 2 (GPT2) catalyzes the reversible transamination of glutamate and pyruvate to provide a-ketoglutarate and alanine. We have optimized an assay for GPT2 enzymatic activity that couples pyruvate formation to detection of fluorescence using an established pyruvate oxidase/horseradish peroxidase / Amplex Red system.
Screening conditions were 250uM a-KG, 2mM L-alanine, and 10ng/uL GPT2 in […] of solution; 10uL of Amplex reaction mix (outlined below) were added so that final concentrations of Amplex reagents in 50uL were 0.2mM ThPP, 0.2U/mL PO and HRP, and 50uM Amplex.
NOTE: The volume of GPT2 in the system depends on the activity of it. The activity is different every batch. You need to test the activity before the assay. For full plate assay with automation, plate 20uL of GPT2 buffer to pin into, then add 10uL of GPT2 dilution followed immediately by 10uL of substrate dilution. 2 Columns of the plate were devoted to GPT2 buffer ([…] PH7.5, 0.0001% Tween) + 50uM AOA (known GPT2 inhibitor) to serve as a positive control. Complete the assay as normal. Amplex-red buffer: […] PH7.5, 1 mM EDTA, 1 mM MgCl2.
1. Combine a-KG and L-alanine at desired concentrations and incubate for at least 10 minutes at 37C. Stocks of L-alanine and a-KG are diluted in distilled water. However, the stocks were diluted in GPT2 buffer for the assay.
2. Prepare GPT2 dilution at the desired concentration in GPT2 buffer.
3. Plate 40uL of GPT2 dilution with 40uL of substrate dilution and let incubate for 30 minutes at room temperature.
4. Add 20uL of Amplex reaction mix prepared as follows: 1.5uL 200U/mL Horseradish Peroxidase, 200mM Thiamine Pyrophosphate, 200U/mL Pyruvate Oxidase; 7.5uL 10mM Amplex Red; 288uL Amplex Buffer.
5. Incubate for 30 minutes at room temperature in the dark, then image using AM_Amplex_Fluorescence on plate reader nearest the window.
Take `O=C(NCc1ccncc1)c1ccc(CN2C(=O)NC3(CCS(=O)(=O)CC3)C2=O)cc1`: the Potency entry was “inactive”. With `CN(CC1CCOCC1)C(=O)Nc1ccc(Cl)cc1` the entry was “inactive”. With `COCc1cc(=O)n(CC(=O)Nc2cc(C)cc(C)c2)c(N2CCOCC2)n1` the entry was “inactive”. As for `CCOC(=O)c1ccc(NC(=O)Cn2c(N3CCOCC3)nc(CC)cc2=O)cc1`, the entry is “inactive”; as for `CC[C@H]1CN(S(=O)(=O)c2ccc(OC)cc2)CC[C@H]1CC(=O)Nc1ccccc1`, “inactive”; as for `COc1ccc(C(=O)N2C[C@@H](F)[C@@H](OCc3nc4ccc(C(F)(F)F)cc4[nH]3)C2)cc1`, “inactive”.

As for `COc1ccccc1OC(C)(C)C(=O)N1CC(C)(C)[C@@](C)(O)C1`, the Potency result is “inactive”.

As for `COc1ccccc1Cn1c(=O)c(C(=O)NCc2ccc(F)cc2)nc2cccnc21`, the Potency entry is “inactive”. With `CC(=O)Nc1ccc(C2(C(=O)NCc3ccc(Cl)cc3)CCC2)cc1` the entry was “inactive”; with `Cc1ccccc1-c1cn(C)c(=O)n2cc(CNc3ccccc3)nc12`, “inactive”; with `CCOC(=O)C1CCN(C(=O)c2ccc3nnc(Cc4ccc(Cl)cc4)n3c2)CC1`, “inactive”. As for `O=C(NCCc1ccccc1)C1CN(C2CCCCC2)C(=O)N1` (stereo not given), the entry is “inactive”; as for `CN(Cc1cccnc1)C(=O)CC(c1ccccc1)c1ccc(Cl)cc1` (stereo not given), “inactive”. As for `COc1ccc(C(=O)N(C)Cc2ccc(F)cc2)cc1`, the entry is “inactive”; as for `COC(=O)[C@@H]1Cc2ncn(Cc3ccc(Cl)cc3)c2CN1Cc1ccc(N(C)C)cc1`, “inactive”. On to `CCCN(C)c1nccnc1OC1CCN(C(=O)c2ccnn2C)C1` (stereo not given), for which the Potency result is “inactive”. As for `CCCNC(=O)N1CCCCC1c1nc(CCOc2ccc(F)cc2)no1` (stereo not given), the entry is “inactive”; as for `O=C(c1ccc(C(F)(F)F)cc1)N1CCN(c2ccnc3ccnn23)CC1`, “inactive”; as for `Cc1ccc(CN2CCC3(CC2)CN(C2CCC2)CC3CO)o1` (stereo not given), “inactive”.

Regarding `Cc1cc(C)c(C(=O)N2CCOC(Cc3ccc(F)cc3)C2)o1` (stereo not given), the Potency result is “inactive”. With `O=C1NC2(CCN(Cc3ccc(F)cc3)C2)OCc2ccccc21` (stereo not given) the entry was “inactive”; with `CN1c2cc(C(=O)NCc3ccccc3Br)ccc2C(=O)N2CCCCC21` (stereo not given), “inactive”; with `CC(=O)N[C@@H]1C=C(C(=O)N[C@H](CC(C)C)C(N)=O)C[C@@H](O)[C@@H]1O`, “inactive”. As for `c1ccc2c(c1)CNC1(CCN(Cc3cccc4ccccc34)CC1)CO2`, the Potency entry is “inactive”. In the case of `O=C(CCn1cnnn1)N1CCC(N2C(=O)C3(CCCC3)C2c2ccccc2)CC1` (stereo not given), the Potency result was “inactive”. With `O=C(c1cncc(Br)c1)N1CCC(Cc2nc(C3CCOCC3)no2)CC1` the entry was “inactive”.

`CN1CCOC[C@H]2CCN(C(=O)c3ccsc3)C[C@H]21`: the Potency result is “inactive”. With `O=C(NCc1cccnc1)[C@@H]1C[C@@H](O)CN1C1CCN(C(=O)C2(c3ccccc3)CC2)CC1` the entry was “inactive”; with `Cc1noc(C)c1S(=O)(=O)N1CCC(c2noc(-c3ccncc3)n2)C1` (stereo not given), “inactive”; with `COc1cc2c(cc1OC)C(CNC(=O)c1cccc(Cl)c1)N(C(=O)Nc1ccccc1)CC2` (stereo not given), “inactive”.

As to `COC1CN(c2ccc(C)cc2)C12CCN(C(=O)Cc1cccc(F)c1)CC2` (stereo not given), the Potency entry is “inactive”. With `Cc1ccc(C(=O)N2C[C@@H](Oc3ccccc3)C[C@H]2C(=O)N2CCCC2)cn1` the entry was “inactive”. As for `Cc1cc(N)n(CC(=O)N[C@@H]2COCC[C@H]2Oc2ccc(C(N)=O)cc2)n1`, the entry is “inactive”; as for `CCOC(=O)C(C)Oc1cccn2c(=O)c(-c3cc(C)n(-c4cccc(F)c4)n3)c(C)nc12` (stereo not given), “inactive”.

For the compound `O=C(CCc1nnn2c1CN(C(=O)NCc1ccc(F)cc1)CC2)N1CCOCC1`, the Potency result is “inactive”.

`COc1cccc(NC(=O)O[C@@H]2CO[C@H]3[C@@H]2OC[C@@H]3Nc2nccc(-c3cccs3)n2)c1`: the Potency entry was “inactive”. With `CN(C)C(=O)CCc1ccc2c(c1)CN(Cc1cn[nH]c1-c1ccc(F)cc1)CCO2` the entry was “inactive”; with `O=C1NCCCCCCN(C(=O)c2cccs2)[C@H]2C[C@H](c3nc(Cc4ccccc4)no3)C[C@@H]12`, “inactive”.

For the compound `CCc1cccc2c(C(CC(=O)NCC(C)C)c3ccccc3OC)c[nH]c12` (stereo not given), the Potency entry is “inactive”. As for `CNCC(O)c1ccc(O)c(O)c1` (stereo not given), the figure is 6.31 µM (active). For `COCCn1nc2n(c1=O)CCN(C(=O)c1ccco1)CC2`, the Potency result is “inactive”. Take `Cc1ccc(NC(=O)C2CCc3nnc(C4CCN(C(=O)NC(C)(C)C)CC4)n32)cc1` (stereo not given): the Potency result was “inactive”. `COCCC1(CO)CCCN(C(=O)c2ccc(S(N)(=O)=O)cc2)C1` (stereo not given): the Potency entry is “inactive”. As for `Cn1cc(CN2CCCN(C(=O)c3ccco3)CC2)c(-c2ccc(C3CCCCC3)cc2)n1`, the entry is “inactive”; as for `COC(=O)c1cccc(NC(=S)N[C@H]2CO[C@H]3[C@@H]2OC[C@H]3OC(=O)Nc2ccc(Oc3ccccc3)cc2)c1`, “inactive”.
